Experimental data from PubChem BioAssay AID602371 (National Center for Advancing Translational Sciences (NCATS), 2012).
Results filed as inconclusive are left out. The source made the active and inactive calls. Calls follow the shape of the dose curve; as a rule, active = well fitted inhibition curve with a large enough effect; inconclusive = small, poorly fitted or top-dose-only effect; inactive = flat fitted curve, though single readings scatter.

Assay: qHTS Assay for Inhibitors of Bacillus subtilis Sfp phosphopantetheinyl transferase (PPTase): SAR in B subtilis 168
Conditions: Bacillus subtilis 168 growth inhibition
Text: The covalent attachment of a phosphopantetheinyl (4'-PP) arm to a variety of synthases and other proteins is a key posttranslational protein modification. The 4'-PP is installed on the proteins post-translationally from coenzyme A (CoA) on a conserved serine residue by action of phosphopantetheinyl transferase (PPTase) enzymes. Phosphopantetheinylation is essential for synthase activity, and removal of the PPTase gene precludes natural product synthesis in microorganisms, or in the case of fatty acid biosynthesis, renders the organism unviable. PPTase enzymes belong to a distinct structural superfamily. Within bacteria, these enzymes are grouped into two classes based upon primary structure, the AcpS-Type and Sfp-Type PPTases.
Sfp-type PPTases, corresponding to an activator of surfactin production in Bacillus subtilis, are responsible for modifying type I polyketide and nonribosomal peptide synthases of prokaryotes. Sfp-type PPTases are responsible for the activation of a variety of pathogen-associated virulence factors. Among these compounds are toxins such as mycolactone from Mycobacterium ulcerans, siderophores such as vibriobactin from Vibrio cholerae or mycobactin from Mycobacterium tuberculosis, as well as the mycolic acids which form the waxy cell wall of Mycobacteria. The biosyntheses of these natural products are considered attractive targets for drug design.
In search of small molecule Sfp-PPTase inhibitors, a fluorescence quenching assay was developed for detection of Bacillus subtilis Sfp-PPTase enzymatic activity in a miniaturized high-throughput format. The consensus ybbr acceptor peptide […] was N-terminally labeled with Black Hole Quencher-2 (BHQ-2) and used in combination with rhodamine-labeled coenzyme A as a co-substrate.
Phosphopantetheinyl transfer is a process essential to cellular viability and maintenance. Cell-permeable and stable compounds acting as PPTase inhibitors are anticipated to be antimicrobial agents in organisms with complimenting genotypes. […] This experiment evaluated a series of test compounds for antimicrobial activity with B. subtilis 168 (genotype: acpS+ and sfp-), a strain that contains a frameshift mutation in the sfp locus and thus requires a functional AcpS gene product for viability. [Mootz HD, 2001] This strain is expected to be sensitized to cell-permeable AcpS inhibitors, and insensitive to Sfp inhibitors.
NIH Chemical Genomics Center [NCGC]
NIH Molecular Libraries Probe Centers Network [MLPCN]
Assay Submitter (PI): Michale Burkart, University of California, San Diego
Bacillus subtilis 168 is maintained on lysogeny broth (LB) solidified by the addition of 1.5% w/v agar. Single colonies were used to LB medium (2 mL) and shaken overnight at 30 deg C. In the morning, this culture (100 uL) was used to seed a fresh LB medium (10 mL) and was shaken at 30 degC until the culture OD600 reached 0.5. This culture was diluted 1:100 in fresh LB medium to provide the inoculum below.
Bacterial susceptibility.
LB medium (2 uL) is dispensed into wells of a sterile white 1536-well plate. Test compounds (23 nL) prepared as serial dilutions in DMSO are added to the plate by pintool transfer. Innoculum (2 uL) is added, the plates are covered with a vented Kalypsys assay lid and incubated at 30 deg C. After 5 h, Bac-Titer Glo (4 uL; Promega Corp, Madison, WI) is added to the plates. They are incubated 10 minutes at room temperature and then the luminescence detected in a ViewLux multimodal plate reader.

Potency, active:
S=C(Nc1cc(Cl)ccn1)N1CCN(c2cccc(Cl)c2Cl)CC1 16.7 µM, Cc1cc(C)nc(NC(=S)N2CCN(c3ccc(Cl)c(Cl)c3)CC2)c1 37.3 µM, Cc1cc(C)nc(NC(=S)N2CCN(c3ccc(Cl)cc3Cl)CC2)c1 33.2 µM, Cc1ccnc(NC(=S)N2CC3CN(c4ncc(C(F)(F)F)cc4Cl)CC3C2)c1 (centres undefined) 16.7 µM, Cc1cc(C)nc(NC(=S)N2CCN(c3ccc([N+](=O)[O-])cc3Cl)CC2)c1 14.8 µM, FC(F)(F)c1cccc(N2CCN(C(=S)Nc3cc(C(F)(F)F)ccn3)CC2)c1 16.7 µM, Cc1ccnc(NC(=S)Nc2cccc(C(F)(F)F)c2)c1 18.7 µM, Cc1ccnc(NC(=S)N2CC3CN(c4cccc(C(F)(F)F)c4)CC3C2)c1 (centres undefined) 8.35 µM, FC(F)(F)c1cc(N2CCN(C(=S)Nc3cc(Cl)ccn3)CC2)cc(C(F)(F)F)c1 6.63 µM, Cc1ccnc(NC(=S)N2CCN(c3cccc(N(C)C)c3)CC2)c1 46.9 µM, Cc1cc(C)nc(NC(=S)N2CC3CN(c4ccc(Cl)cc4C(F)(F)F)CC3C2)c1 (centres undefined) 11.8 µM, COc1ccnc(NC(=S)N2CCN(c3ncc(C(F)(F)F)cc3Cl)CC2)c1 18.7 µM, COc1ccnc(NC(=S)N2CCN(c3cccc(Cl)c3Cl)CC2)c1 13.2 µM, Cc1ccnc(NC(=S)N2CCN(c3cc(C(F)(F)F)cc(C(F)(F)F)c3)CC2)c1 14.8 µM, Cc1ccnc(NC(=S)N2CCCN(c3cccc(C(F)(F)F)c3)CC2)c1 11.8 µM, COc1ccnc(NC(=S)N2CCN(c3ccc(Cl)cc3Cl)CC2)c1 16.7 µM, Cc1cc(C)nc(NC(=S)N2CCN(c3cc(Br)cc(C(F)(F)F)c3)CC2)c1 16.7 µM, Cc1ccnc(NC(=S)N2CCN(c3cccc(C(F)(F)F)c3)CC2)c1 14.8 µM, CSC(Cc1ccc(Cl)cc1)C(=O)Nc1ccc(Cl)cc1C(=O)O (centres undefined) 23.5 µM
